The source made the active and inactive calls. Rule as the data show it, unless noted: active = inhibition above about 30%; inactive = the rest.

A short description of one assay: yeast transport mutant growth inhibition pilot in 384-well plates, post-Golgi transport modulator project (AID 636; in the data active = inhibition above about 31%). Particulars: absorbance 615 nm, about 18 h, stronger effect = higher value.
As to `Cc1ccc(-c2nnn(CC(=O)N(CC(=O)NC3CCCCC3)c3cnc4ccccc4c3)n2)o1`, the inhibition was -7.6% (inactive).
Regarding `COCc1nnc(NC(=O)CCCOc2ccccc2)s1`, the inhibition is -6.53% (inactive).
The same measure, in the same setting: the same measure for `CCc1cc2ccc(C)cc2nc1SCC(=O)N1CCN(C(=O)c2ccco2)CC1`: -3.82% (inactive); for `NC(=O)NC(c1ccccc1)c1ccccc1F` (stereo not given): -0.51% (inactive).
Still for that read-out and setting: the same measure for `CC(C)c1nnc(SCC(=O)NCc2ccco2)n1C`: -0.14% (inactive).
Take `Cn1c(=O)c2c(nc(NCCCO)n2C/C=C/c2ccccc2)n(C)c1=O`: the inhibition is -4.08% (inactive).
For `O=C(Nc1c(-c2ccccc2)nc2ccccn12)c1ccco1`, the inhibition was -0.92% (inactive).
As to `Nc1nc(N2C(=O)C3CC=CCC3C2=O)nn1-c1ccccc1` (stereo not given), the inhibition was 1.3% (inactive).
On the same count and under the same terms, with `COc1ccc(C(=O)NCc2nnc(SCC(=O)Nc3cc(C)cc(C)c3)o2)cc1OC` the figure was 0.13% (inactive); with `c1coc(Cn2nnnc2CN2CCN(C3CCCC3)CC2)c1`, -4.67% (inactive); with `O=C(C1CCN(c2nnnn2-c2ccccc2)CC1)N1CCN(c2ccccc2)CC1`, -5.27% (inactive).
Consider `COC(=O)c1ccc(CNC(=O)COc2ccccc2Br)o1`, for which the inhibition was -3.33% (inactive).
As to `CCOC(=O)C1CCCN(c2c(NCc3ccco3)c(=O)c2=O)C1` (stereo not given), the inhibition is 2% (inactive).
Consider `CC1(C)NC(=O)N(CC(O)CN(Cc2ccccc2)Cc2ccccc2)C1=O` (stereo not given), for which the inhibition was -4.59% (inactive).
Regarding `O=C1c2ccccc2C(O)(Cc2ccccc2)N1Cc1ccco1` (stereo not given), the inhibition is -2.37% (inactive).
Same read-out and setting: with `Cc1onc(-c2ccccc2)c1C(N)=O` the figure was -1.32% (inactive); with `CCC1(CC)NC(=O)NC1=O`, -4.74% (inactive); with `Cc1ccc2[nH]c3c(c2c1)CCc1cn[nH]c1-3`, -0.8% (inactive).
Take `COc1ccc(C(=O)Nn2c(C3CCC3)nc3ccccc3c2=O)c(OC)c1`: the inhibition was -1.56% (inactive).
Turning to `CCOC(=O)CSc1nnc(CCc2nc3ccccc3[nH]2)n1C`, the inhibition was -4.93% (inactive).
In the case of `COC(=O)c1[nH]c2cc(OC)ccc2c1NC(=O)CCN1CCCCC1`, the inhibition is -1.97% (inactive).
In the case of `Nc1nnc(C(=O)c2ccccc2N)s1`, the inhibition is -1.04% (inactive).
In the case of `CCn1c(C(=O)OC)cc2c1ccn2-c1ccc(F)cc1`, the inhibition was -5.13% (inactive).
Turning to `CC(C)C(NC(=O)c1ccco1)C(=O)NCC(c1ccco1)N1CCCCC1` (stereo not given), the inhibition is -2.97% (inactive).
As for `Cc1cc2ccccn2c1C(=O)c1ccncc1`, the inhibition is -3.77% (inactive).
On to `CCCCc1c(O)nc(SCCN(C)C)n(-c2ccccc2)c1=O`, for which the inhibition is -1.18% (inactive).
Still for that read-out and setting: with `COc1ccccc1N1CCN(c2nc3ccccc3nc2C(C#N)C(=O)OC(C)C)CC1` (stereo not given) the figure was 1.58% (inactive); with `CC1CCN(Cc2ccc(-c3nn[nH]n3)cc2)CC1`, 1.04% (inactive).
Still for that read-out and setting: with `CCCCCc1c(C)nc(N2CCc3ccccc32)[nH]c1=O` the figure was -0.68% (inactive).
`COc1cccc(-n2c(SC3CCOC3=O)nc3ccccc3c2=O)c1` (stereo not given): the inhibition is -5.2% (inactive).
`O=C(Nc1ccccc1C(=O)N1CCCCCC1)c1cccc(S(=O)(=O)N2CCOCC2)c1`: the inhibition was -1.84% (inactive).
Still for that read-out and setting: the same measure for `COc1cc(OC)cc(C(=O)NCCN2CCOCC2)c1`: -4.47% (inactive).
Still for that read-out and setting: the same measure for `Cc1ccc(C)c(NC(=O)CC(NCCCN2CCOCC2)C(=O)O)c1` (stereo not given): -0.78% (inactive); for `O=C(CN(C(=O)CCC(=O)Nc1nccs1)c1ccccc1F)NCC1CCCO1` (stereo not given): -3.33% (inactive); for `CCOC(=O)N1CCN(C(=O)CSc2nnc(-c3cc(OC)cc(OC)c3)o2)CC1`: -5.66% (inactive).
`Cc1ccc2nc(NC(=O)C3CCCN(S(=O)(=O)c4cnc[nH]4)C3)sc2c1` (stereo not given): the inhibition was -2.67% (inactive).
For the compound `C=Cn1nc(C)c2ccccc2c1=O`, the inhibition is -3.33% (inactive).
Take `CCC(C)(C(=O)NC1CCCC1)N(C(=O)c1cnccn1)c1c(C)n(C)n(-c2ccccc2)c1=O` (stereo not given): the inhibition was 2.34% (inactive).
As to `Cc1ccc(NC(=O)C2CCCN(S(=O)(=O)c3cnc[nH]3)C2)c(Br)c1` (stereo not given), the inhibition is -0.93% (inactive).
On the same count and under the same terms, the same measure for `CC(=O)Nn1c(C)nnc1-n1nc(C)cc1C`: -1.95% (inactive).

The nature of another assay: growth suppression of yeast trafficking mutant, preliminary HTS, modulators of trafficking downstream of Golgi apparatus project, 1536-format plate, OD 615 nm (AID 637). Particulars: yeast transport mutant growth, absorbance 615 nm, 18 h; stronger effect = higher value.
With `Cc1ccc(-c2nnn(CC(=O)N(CC(=O)NC3CCCCC3)c3cnc4ccccc4c3)n2)o1`, the inhibition was -1.61% (inactive).
For the compound `COCc1nnc(NC(=O)CCCOc2ccccc2)s1`, the inhibition is -3.97% (inactive).
With `CCc1cc2ccc(C)cc2nc1SCC(=O)N1CCN(C(=O)c2ccco2)CC1`, the inhibition was -0.18% (inactive).
For the compound `NC(=O)NC(c1ccccc1)c1ccccc1F` (stereo not given), the inhibition is -8% (inactive).
As to `CC(C)c1nnc(SCC(=O)NCc2ccco2)n1C`, the inhibition was 4.76% (inactive).
As to `Cn1c(=O)c2c(nc(NCCCO)n2C/C=C/c2ccccc2)n(C)c1=O`, the inhibition was -0.17% (inactive).
The same measure, in the same setting: the same measure for `O=C(Nc1c(-c2ccccc2)nc2ccccn12)c1ccco1`: -4.55% (inactive); for `Nc1nc(N2C(=O)C3CC=CCC3C2=O)nn1-c1ccccc1` (stereo not given): -12.2% (inactive); for `COc1ccc(C(=O)NCc2nnc(SCC(=O)Nc3cc(C)cc(C)c3)o2)cc1OC`: 1.33% (inactive).
Regarding `c1coc(Cn2nnnc2CN2CCN(C3CCCC3)CC2)c1`, the inhibition is -8.41% (inactive).
Turning to `O=C(C1CCN(c2nnnn2-c2ccccc2)CC1)N1CCN(c2ccccc2)CC1`, the inhibition was 5.08% (inactive).
As to `COC(=O)c1ccc(CNC(=O)COc2ccccc2Br)o1`, the inhibition is -10% (inactive).
On the same count and under the same terms, with `CCOC(=O)C1CCCN(c2c(NCc3ccco3)c(=O)c2=O)C1` (stereo not given) the figure was -6.07% (inactive); with `CC1(C)NC(=O)N(CC(O)CN(Cc2ccccc2)Cc2ccccc2)C1=O` (stereo not given), -10.2% (inactive).
As to `O=C1c2ccccc2C(O)(Cc2ccccc2)N1Cc1ccco1` (stereo not given), the inhibition was -9.19% (inactive).
On to `Cc1onc(-c2ccccc2)c1C(N)=O`, for which the inhibition is -4.35% (inactive).
For `CCC1(CC)NC(=O)NC1=O`, the inhibition was 3.11% (inactive).
As for `Cc1ccc2[nH]c3c(c2c1)CCc1cn[nH]c1-3`, the inhibition is -8.23% (inactive).
In the case of `COc1ccc(C(=O)Nn2c(C3CCC3)nc3ccccc3c2=O)c(OC)c1`, the inhibition is 1.9% (inactive).
`CCOC(=O)CSc1nnc(CCc2nc3ccccc3[nH]2)n1C`: the inhibition was -7.78% (inactive).
As to `COC(=O)c1[nH]c2cc(OC)ccc2c1NC(=O)CCN1CCCCC1`, the inhibition is -4.43% (inactive).
On to `Nc1nnc(C(=O)c2ccccc2N)s1`, for which the inhibition was 3.93% (inactive).
`CCn1c(C(=O)OC)cc2c1ccn2-c1ccc(F)cc1`: the inhibition is -1.82% (inactive).
Turning to `CC(C)C(NC(=O)c1ccco1)C(=O)NCC(c1ccco1)N1CCCCC1` (stereo not given), the inhibition is -0.32% (inactive).
Turning to `Cc1cc2ccccn2c1C(=O)c1ccncc1`, the inhibition was 2.22% (inactive).
For `CCCCc1c(O)nc(SCCN(C)C)n(-c2ccccc2)c1=O`, the inhibition is 2.62% (inactive).
With `COc1ccccc1N1CCN(c2nc3ccccc3nc2C(C#N)C(=O)OC(C)C)CC1` (stereo not given), the inhibition was -1.82% (inactive).
For `CC1CCN(Cc2ccc(-c3nn[nH]n3)cc2)CC1`, the inhibition was 30% (active).
The same measure, in the same setting: the same measure for `CCCCCc1c(C)nc(N2CCc3ccccc32)[nH]c1=O`: 3.17% (inactive); for `COc1cccc(-n2c(SC3CCOC3=O)nc3ccccc3c2=O)c1` (stereo not given): -6.03% (inactive); for `O=C(Nc1ccccc1C(=O)N1CCCCCC1)c1cccc(S(=O)(=O)N2CCOCC2)c1`: -1.45% (inactive).
Turning to `COc1cc(OC)cc(C(=O)NCCN2CCOCC2)c1`, the inhibition is -4.36% (inactive).
Consider `Cc1ccc(C)c(NC(=O)CC(NCCCN2CCOCC2)C(=O)O)c1` (stereo not given), for which the inhibition was 9.51% (inactive).
As to `O=C(CN(C(=O)CCC(=O)Nc1nccs1)c1ccccc1F)NCC1CCCO1` (stereo not given), the inhibition was 13.1% (inactive).
Take `CCOC(=O)N1CCN(C(=O)CSc2nnc(-c3cc(OC)cc(OC)c3)o2)CC1`: the inhibition is -1% (inactive).
Still for that read-out and setting: the same measure for `Cc1ccc2nc(NC(=O)C3CCCN(S(=O)(=O)c4cnc[nH]4)C3)sc2c1` (stereo not given): -3.11% (inactive).
In the case of `C=Cn1nc(C)c2ccccc2c1=O`, the inhibition is -7.83% (inactive).
For `CCC(C)(C(=O)NC1CCCC1)N(C(=O)c1cnccn1)c1c(C)n(C)n(-c2ccccc2)c1=O` (stereo not given), the inhibition was -7.38% (inactive).
As to `Cc1ccc(NC(=O)C2CCCN(S(=O)(=O)c3cnc[nH]3)C2)c(Br)c1` (stereo not given), the inhibition was -1.97% (inactive).
For the compound `CC(=O)Nn1c(C)nnc1-n1nc(C)cc1C`, the inhibition was -1.64% (inactive).

(Values after PubChem BioAssay.)
